Records with an inconclusive call do not appear. Active and inactive are the calls of the source. The call rests on the fitted dose curve; in most records, active means well fitted curve in the direction sought with a large enough effect in the repeat runs; inconclusive means weak or mixed curves; inactive means no such curve, though single readings can be large; an effect the other way counts as inactive or inconclusive.
Tests used:
[1] = qHTS RealTime-Glo MT Cell Viability Assay in HEK293 cells - 16 hour (AID 1224872); further: top concentration of the series differs between compounds; nearly all actives have a fitted effect of over 50% in size
Procedure, shortened: (§1)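 Viability tracked continuously by luminescence as live cells reduce a prosubstrate for NanoLuc; HEK293 cells preincubated 5 h, compound-treated at 37 C, and read at 0, 8, 16, 24, 32 and 40 h.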

[2] = qHTS RealTime-Glo MT Cell Viability Assay in HepG2 cells - 8 hour (AID 1224873); further: nearly all actives have a fitted effect of over 55% in size
Procedure, shortened: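 Real-time viability: cells seeded at 600 per well together with NanoLuc and cell-permeant prosubstrate, compounds added after 5 h incubation. Luminescence tracked at 0, 8, 16, 24, 32 and 40 h of exposure.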

[3] = qHTS RealTime-Glo MT Cell Viability Assay in HEK293 cells - 40 hour (AID 1224874); conditions: RealTime-Glo luminescence; max response: active compounds read low; further: nearly all actives have a fitted effect of over 50% in size
Procedure, shortened: (§2)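 600 cells/well were plated with the nonlytic NanoLuc/prosubstrate reagent, pre-incubated 5 h, then given 23 nL of compound in DMSO. Incubation at 37 C for 40 h, with luminescence from viable-cell-reduced substrate read repeatedly from 0 h.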

[4] = A CellTox Green Cytotoxicity Assay to monitor cytotoxicity in HEK293 cells - 24 hour (AID 1224875); further: series mostly up to about 77 µM; nearly all actives have a fitted effect of over 45% in size
Procedure, shortened: (§3)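 HEK293 cells, 600/well, were preincubated 5 hours and then exposed to compounds at 37 C for up to 40 hours. A cell-impermeant cyanine dye staining dead-cell DNA was read by fluorescence at 0, 8, 16, 24, 32 and 40 h time points.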

[5] = A CellTox Green Cytotoxicity Assay to monitor cytotoxicity in HepG2 cells - 16 hour (AID 1224876); further: nearly all actives have a fitted effect of over 45% in size
Procedure, shortened: (§4)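 HepG2 cells, 600/well, preincubated 5 h with CellTox Green dye, then exposed to Tox21 compounds in DMSO at 37 C for up to 40 h. Dead-cell DNA fluorescence read at the indicated time point.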

[6] = qHTS RealTime-Glo MT Cell Viability Assay in HepG2 cells - 32 hour (AID 1224877); further: nearly all actives have a fitted effect of over 55% in size
Procedure, shortened: (§5)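 Viability was tracked continuously by NanoLuc luminescence from prosubstrate reduced by living HepG2 cells, at successive time points over 40 h of compound exposure. Cells with reagent were preincubated 5 h at 37 °C before compound addition.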

[7] = A CellTox Green Cytotoxicity Assay to monitor cytotoxicity in HepG2 cells - 24 hour (AID 1224878); further: nearly all actives have a fitted effect of over 45% in size
Procedure, shortened: as §4

[8] = A CellTox Green Cytotoxicity Assay to monitor cytotoxicity in HepG2 cells - 40 hour (AID 1224879); further: nearly all actives have a fitted effect of over 40% in size
Procedure, shortened: as §4

[9] = qHTS RealTime-Glo MT Cell Viability Assay in HEK293 cells - 0 hour (AID 1224880); further: top concentration of the series differs between compounds; nearly all actives have a fitted effect of over 45% in size
Procedure, shortened: as §2

[10] = A CellTox Green Cytotoxicity Assay to monitor cytotoxicity in HEK293 cells - 32 hour (AID 1224881); further: nearly all actives have a fitted effect of over 40% in size
Procedure, shortened: as §3

[11] = A CellTox Green Cytotoxicity Assay to monitor cytotoxicity in HepG2 cells - 0 hour (AID 1224882); further: nearly all actives have a fitted effect of over 35% in size
Procedure, shortened: as §4

[12] = A CellTox Green Cytotoxicity Assay to monitor cytotoxicity in HepG2 cells - 32 hour (AID 1224883); further: nearly all actives have a fitted effect of over 50% in size
Procedure, shortened: as §4

[13] = A CellTox Green Cytotoxicity Assay to monitor cytotoxicity in HEK293 cells - 8 hour (AID 1224884); further: nearly all actives have a fitted effect of over 35% in size
Procedure, shortened: as §3

[14] = qHTS RealTime-Glo MT Cell Viability Assay in HepG2 cells - 16 hour (AID 1224885); further: nearly all actives have a fitted effect of over 50% in size
Procedure, shortened: as §5

[15] = qHTS RealTime-Glo MT Cell Viability Assay in HEK293 cells - 24 hour (AID 1224886)
Procedure, shortened: as §1

[16] = qHTS RealTime-Glo MT Cell Viability Assay in HEK293 cells - 8 hour (AID 1224887)
Procedure, shortened: as §2

[17] = A CellTox Green Cytotoxicity Assay to monitor cytotoxicity in HEK293 cells - 16 hour (AID 1224888); further: nearly all actives have a fitted effect of over 35% in size
Procedure, shortened: as §3

[18] = qHTS RealTime-Glo MT Cell Viability Assay in HepG2 cells - 0 hour (AID 1224889); further: nearly all actives have a fitted effect of over 50% in size
Procedure, shortened: as §5

[19] = A CellTox Green Cytotoxicity Assay to monitor cytotoxicity in HepG2 cells - 8 hour (AID 1224890); further: nearly all actives have a fitted effect of over 45% in size
Procedure, shortened: as §4

[20] = qHTS assay to identify small molecule antagonists of the estrogen receptor alpha (ER-alpha) signaling pathway using the BG1 cell line in the presence of 0.1 nM 17-beta-estradiol - cell viability counter screen (AID 1259241); further: nearly all actives have a fitted effect of over 40% in size
Procedure, shortened: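 In this screen, hormone-deprived VM7Luc4E2 cells were seeded at 4,000 per well, dosed with compound and 0.1 nM estradiol final, and incubated 22 hr at 37C and 5% CO2; fluorogenic live-cell protease signal reported viability.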
On the % scale 0 is the no-effect control and ±100 the full control effect.

CCCCCCCCCCc1ccccc1
inactive: Potency [1] | Potency [2] | max response [3] -5.33% | Potency [4] | Potency [5] | Potency [6] | Potency [7] | Potency [8] | Potency [9] | Potency [10] | Potency [11] | Potency [12] | Potency [13] | Potency [14] | Potency [15] | Potency [16] | Potency [17] | Potency [18] | Potency [19] | Potency [20]

O=S(O)O
inactive: activity change, negative = cytotoxicity [1] 5.35% [at 15.8 µM] | viability change, negative = cytotoxic [2] 3.13% [at 15.8 µM] | max response [3] 7.9% | activity change [4] -0.851% [at 15.8 µM, active compounds read high] | cytotoxicity increase [5] -6.63% [at 15.8 µM] | activity change, negative = cytotoxic [6] 4.15% [at 15.8 µM] | cytotoxicity [7] -9.86% [at 15.8 µM] | cytotoxicity increase [8] -12.9% [at 15.8 µM] | activity change, negative = cytotoxicity [9] 10.2% [at 15.8 µM] | cytotoxicity increase [10] 0.593% [at 15.8 µM] | cytotoxicity [11] -14.5% [at 15.8 µM] | cytotoxicity increase [12] -11% [at 15.8 µM] | cytotoxicity increase [13] 0.551% [at 15.8 µM] | activity change, negative = cytotoxic [14] 2.97% [at 15.8 µM] | activity change, negative = cytotoxicity [15] 11.2% [at 15.8 µM] | activity change, negative = cytotoxicity [16] 3.5% [at 15.8 µM] | activity change [17] 1.02% [at 15.8 µM, active compounds read high] | activity change, negative = cytotoxicity [18] -7.74% [at 15.8 µM] | cytotoxicity increase [19] -4.46% [at 15.8 µM] | activity change, negative = cytotoxicity [20] 0.521% [at 19 µM]

C=C(C)CCCC
inactive: Potency [1] | Potency [2] | max response [3] 3.81% | Potency [4] | Potency [5] | Potency [6] | Potency [7] | Potency [8] | Potency [9] | Potency [10] | Potency [11] | Potency [12] | Potency [13] | Potency [14] | Potency [15] | Potency [16] | Potency [17] | Potency [18] | Potency [19] | Potency [20]

CCC(=O)OCCc1ccccc1
inactive: Potency [1] | Potency [2] | max response [3] 14% | Potency [4] | Potency [5] | Potency [6] | Potency [7] | Potency [8] | Potency [9] | Potency [10] | Potency [11] | Potency [12] | Potency [13] | Potency [14] | Potency [15] | Potency [16] | Potency [17] | Potency [18] | Potency [19] | Potency [20]

CCc1cccc(CC)c1NC(=O)C(=O)O
inactive: Potency [1] | Potency [2] | max response [3] 9.15% | Potency [4] | Potency [5] | Potency [6] | Potency [7] | Potency [8] | Potency [9] | Potency [10] | Potency [11] | Potency [12] | Potency [13] | Potency [14] | Potency [15] | Potency [16] | Potency [17] | Potency [18] | Potency [19] | Potency [20]

OCCCc1cccnc1
inactive: Potency [1] | Potency [2] | max response [3] -2.22% | Potency [4] | Potency [5] | Potency [6] | Potency [7] | Potency [8] | Potency [9] | Potency [10] | Potency [11] | Potency [12] | Potency [13] | Potency [14] | Potency [15] | Potency [16] | Potency [17] | Potency [18] | Potency [19] | Potency [20]

O=C1OC(OC(=O)c2cccnc2Nc2cccc(C(F)(F)F)c2)c2ccccc21 (centres undefined)
inactive: Potency [1] | Potency [2] | max response [3] -1.07% | Potency [4] | Potency [5] | Potency [6] | Potency [7] | Potency [8] | Potency [9] | Potency [10] | Potency [11] | Potency [12] | Potency [13] | Potency [14] | Potency [15] | Potency [16] | Potency [17] | Potency [18] | Potency [19] | Potency [20]

OCCCCl
inactive: Potency [1] | Potency [2] | max response [3] 8.9% | Potency [4] | Potency [5] | Potency [6] | Potency [7] | Potency [8] | Potency [9] | Potency [10] | Potency [11] | Potency [12] | Potency [13] | Potency [14] | Potency [15] | Potency [16] | Potency [17] | Potency [18] | Potency [19] | Potency [20]

Brc1ccccn1
inactive: Potency [1] | Potency [2] | max response [3] -0.513% | Potency [4] | Potency [5] | Potency [6] | Potency [7] | Potency [8] | Potency [9] | Potency [10] | Potency [11] | Potency [12] | Potency [13] | Potency [14] | Potency [15] | Potency [16] | Potency [17] | Potency [18] | Potency [19] | Potency [20]

CCCCCCCC(=O)OCC
inactive: Potency [1] | Potency [2] | max response [3] -3.83% | Potency [4] | Potency [5] | Potency [6] | Potency [7] | Potency [8] | Potency [9] | Potency [10] | Potency [11] | Potency [12] | Potency [13] | Potency [14] | Potency [15] | Potency [16] | Potency [17] | Potency [18] | Potency [19] | Potency [20]

CC1=CCC(=O)O1
inactive: Potency [1] | Potency [2] | max response [3] 8.04% | Potency [4] | Potency [5] | Potency [6] | Potency [7] | Potency [8] | Potency [9] | Potency [10] | Potency [11] | Potency [12] | Potency [13] | Potency [14] | Potency [15] | Potency [16] | Potency [17] | Potency [18] | Potency [19] | Potency [20]

Cc1cc(=O)[nH]c(=O)[nH]1
inactive: Potency [1] | Potency [2] | max response [3] -0.154% | Potency [4] | Potency [5] | Potency [6] | Potency [7] | Potency [8] | Potency [9] | Potency [10] | Potency [11] | Potency [12] | Potency [13] | Potency [14] | Potency [15] | Potency [16] | Potency [17] | Potency [18] | Potency [20]
